For some of these results: Results with a measured potency or affinity are listed apart.
Legend:
Set-up in all cases: scale not given: direction of the effect not stated beside the values
[1] = target: Protein translocase subunit SecA (Escherichia coli (strain K12)) (UniProt P10408); assay: Assay to Identify E. coli SecA ATPase Inhibitors; type: functional; settings: 30 µM
[2] = target: T1, Ubiquitin-activating enzyme e1, putative (Leishmania donovani (strain BPK282A1)) (UniProt E9BSI1); assay: Leishmania donovani Ubiquitin Activating Enzyme (LdE1); type: functional; settings: 30 µM
T1 sequence (whole entry): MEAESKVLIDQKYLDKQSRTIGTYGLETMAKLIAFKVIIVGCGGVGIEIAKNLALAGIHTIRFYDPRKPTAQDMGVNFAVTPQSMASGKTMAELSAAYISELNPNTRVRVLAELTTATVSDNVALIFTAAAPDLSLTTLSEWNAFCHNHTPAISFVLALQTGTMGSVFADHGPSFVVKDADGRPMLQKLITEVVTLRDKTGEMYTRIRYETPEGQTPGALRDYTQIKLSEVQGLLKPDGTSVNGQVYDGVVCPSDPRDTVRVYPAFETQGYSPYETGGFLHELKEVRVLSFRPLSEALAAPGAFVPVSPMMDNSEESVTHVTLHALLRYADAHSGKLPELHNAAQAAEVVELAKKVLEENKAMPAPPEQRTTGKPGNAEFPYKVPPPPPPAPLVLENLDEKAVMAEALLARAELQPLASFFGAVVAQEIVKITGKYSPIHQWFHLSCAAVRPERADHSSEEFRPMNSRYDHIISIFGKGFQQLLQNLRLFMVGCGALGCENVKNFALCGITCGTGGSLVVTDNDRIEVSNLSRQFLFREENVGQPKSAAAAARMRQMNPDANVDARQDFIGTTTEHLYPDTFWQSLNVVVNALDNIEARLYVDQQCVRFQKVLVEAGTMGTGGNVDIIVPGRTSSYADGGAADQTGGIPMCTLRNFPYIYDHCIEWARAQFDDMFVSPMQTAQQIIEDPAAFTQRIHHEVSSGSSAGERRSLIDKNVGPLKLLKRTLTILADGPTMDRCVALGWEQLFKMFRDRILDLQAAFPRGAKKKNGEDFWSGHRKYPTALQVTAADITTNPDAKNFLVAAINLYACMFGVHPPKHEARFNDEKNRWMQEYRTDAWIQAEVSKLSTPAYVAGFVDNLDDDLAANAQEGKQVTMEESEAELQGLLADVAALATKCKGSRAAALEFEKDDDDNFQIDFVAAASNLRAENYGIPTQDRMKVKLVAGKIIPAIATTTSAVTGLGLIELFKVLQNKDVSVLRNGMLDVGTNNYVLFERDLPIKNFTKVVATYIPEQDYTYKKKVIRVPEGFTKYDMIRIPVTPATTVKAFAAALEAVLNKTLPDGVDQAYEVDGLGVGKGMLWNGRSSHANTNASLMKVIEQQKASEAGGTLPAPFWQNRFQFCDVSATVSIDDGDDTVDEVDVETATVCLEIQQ

[3] = target: Sialic acid-binding Ig-like lectin 9 (Homo sapiens) (UniProt Q9Y336); assay: Hs-Siglec9 ALPHAscreen SOP 20170721; settings: 10 µM
Sequence of Sialic acid-binding Ig-like lectin 9 (Homo sapiens) (Q9Y336 whole entry): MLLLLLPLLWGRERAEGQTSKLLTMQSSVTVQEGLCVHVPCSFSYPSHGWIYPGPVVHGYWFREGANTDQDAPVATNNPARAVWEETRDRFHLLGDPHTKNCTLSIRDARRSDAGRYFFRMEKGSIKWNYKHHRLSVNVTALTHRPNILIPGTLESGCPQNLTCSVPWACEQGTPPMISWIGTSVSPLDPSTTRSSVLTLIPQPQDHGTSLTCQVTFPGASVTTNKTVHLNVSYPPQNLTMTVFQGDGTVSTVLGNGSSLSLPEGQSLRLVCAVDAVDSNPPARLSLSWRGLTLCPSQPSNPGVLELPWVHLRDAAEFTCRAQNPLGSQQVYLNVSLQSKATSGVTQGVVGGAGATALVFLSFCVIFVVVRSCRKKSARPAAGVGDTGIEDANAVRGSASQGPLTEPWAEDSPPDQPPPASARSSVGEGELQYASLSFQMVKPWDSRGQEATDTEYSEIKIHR

[4] = tested on: Trypanosoma cruzi; assay: Trypanosoma cruzi phosphomannomutase and mannose-1-phosphate guanylyltransferase assay; type: functional; settings: 10 µM
[5] = target: T2, Arginase-2, mitochondrial (Homo sapiens) (UniProt P78540); assay: in vitro enzyme assay to detect the production of urea directly proportional to the activity of Arginase II; type: functional; settings: 33.3 µM; note: in the data most compounds retested in dose-response had high values
T2 sequence (whole entry): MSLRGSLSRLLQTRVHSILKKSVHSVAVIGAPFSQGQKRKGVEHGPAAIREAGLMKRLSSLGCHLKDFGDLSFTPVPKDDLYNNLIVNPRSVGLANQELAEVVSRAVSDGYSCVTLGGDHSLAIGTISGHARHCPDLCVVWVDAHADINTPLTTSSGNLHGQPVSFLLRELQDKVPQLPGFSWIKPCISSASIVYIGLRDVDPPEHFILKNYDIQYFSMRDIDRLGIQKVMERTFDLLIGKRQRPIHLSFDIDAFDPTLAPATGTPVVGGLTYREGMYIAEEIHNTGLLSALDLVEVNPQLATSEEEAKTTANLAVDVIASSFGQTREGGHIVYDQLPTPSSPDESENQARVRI

[6] = target: T3, Proteasome subunit beta (Trypanosoma cruzi) (UniProt O96673); assay: Trypanosoma cruzi proteasome chymotrypsin-like activity (TcProtChymo) assay.; note: in the data most compounds retested in dose-response had high values; type: functional; settings: 9.37 µM
T3 sequence (whole entry): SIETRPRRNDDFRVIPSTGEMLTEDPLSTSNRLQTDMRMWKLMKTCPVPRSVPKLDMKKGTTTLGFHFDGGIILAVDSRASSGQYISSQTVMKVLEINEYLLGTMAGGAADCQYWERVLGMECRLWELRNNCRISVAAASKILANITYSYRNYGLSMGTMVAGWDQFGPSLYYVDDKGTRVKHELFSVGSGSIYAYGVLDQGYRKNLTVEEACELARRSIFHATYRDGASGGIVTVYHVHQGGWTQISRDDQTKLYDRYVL

[7] = organism: Homo sapiens; assay: To identify inhibition of the IFN signalling (Jak-Stat) pathway via expression of an eGFP reporter gene under the control of an IFN-stimulated response element (ISRE) containing MxA promoter.; type: functional; settings: 30 µM
[8] = target: T4, Tyrosyl-tRNA synthetase, putative (Trypanosoma cruzi (strain CL Brener)) (UniProt Q4DSP6); assay: Trypanosoma cruzi tyrosyl tRNA synthetase (TcYRS) _High Tyrosine SOP; type: functional; settings: 30 µM; note: in the data most compounds retested in dose-response had high values
T4 sequence (whole entry): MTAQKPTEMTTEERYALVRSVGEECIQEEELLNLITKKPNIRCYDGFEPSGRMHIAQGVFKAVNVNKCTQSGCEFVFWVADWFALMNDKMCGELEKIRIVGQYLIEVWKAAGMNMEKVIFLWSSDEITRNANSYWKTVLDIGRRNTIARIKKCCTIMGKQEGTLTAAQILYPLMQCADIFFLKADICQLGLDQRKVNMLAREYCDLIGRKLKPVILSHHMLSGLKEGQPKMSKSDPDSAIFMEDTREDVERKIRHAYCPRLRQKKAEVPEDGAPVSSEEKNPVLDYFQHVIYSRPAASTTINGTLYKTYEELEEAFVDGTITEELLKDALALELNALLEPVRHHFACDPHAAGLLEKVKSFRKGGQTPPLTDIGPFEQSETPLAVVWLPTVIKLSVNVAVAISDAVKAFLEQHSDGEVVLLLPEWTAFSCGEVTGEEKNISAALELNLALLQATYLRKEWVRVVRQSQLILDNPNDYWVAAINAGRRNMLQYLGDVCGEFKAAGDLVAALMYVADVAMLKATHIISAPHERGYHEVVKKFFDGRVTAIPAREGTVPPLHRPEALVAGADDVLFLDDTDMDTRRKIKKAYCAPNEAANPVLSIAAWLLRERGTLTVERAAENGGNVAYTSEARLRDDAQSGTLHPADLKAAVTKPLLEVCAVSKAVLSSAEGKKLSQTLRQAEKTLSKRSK

[9] = target: T4, Tyrosyl-tRNA synthetase, putative (Trypanosoma cruzi (strain CL Brener)); assay: Trypanosoma cruzi tyrosyl tRNA synthetase (TcYRS) SOP; type: functional; settings: 30 µM
[10] = target: Chromo domain-containing protein 1 (Saccharomyces cerevisiae (strain ATCC 204508 / S288c) (Baker's yeast)) (UniProt P32657); assay: ScCHD-1 Enzyme Inhibition Assay; type: functional; settings: 30 µM; note: in the data most compounds retested in dose-response had high values
Sequence of Chromo domain-containing protein 1 (Saccharomyces cerevisiae (strain ATCC 204508 / S288c) (Baker's yeast)) (P32657 whole entry, the tested form may be a part): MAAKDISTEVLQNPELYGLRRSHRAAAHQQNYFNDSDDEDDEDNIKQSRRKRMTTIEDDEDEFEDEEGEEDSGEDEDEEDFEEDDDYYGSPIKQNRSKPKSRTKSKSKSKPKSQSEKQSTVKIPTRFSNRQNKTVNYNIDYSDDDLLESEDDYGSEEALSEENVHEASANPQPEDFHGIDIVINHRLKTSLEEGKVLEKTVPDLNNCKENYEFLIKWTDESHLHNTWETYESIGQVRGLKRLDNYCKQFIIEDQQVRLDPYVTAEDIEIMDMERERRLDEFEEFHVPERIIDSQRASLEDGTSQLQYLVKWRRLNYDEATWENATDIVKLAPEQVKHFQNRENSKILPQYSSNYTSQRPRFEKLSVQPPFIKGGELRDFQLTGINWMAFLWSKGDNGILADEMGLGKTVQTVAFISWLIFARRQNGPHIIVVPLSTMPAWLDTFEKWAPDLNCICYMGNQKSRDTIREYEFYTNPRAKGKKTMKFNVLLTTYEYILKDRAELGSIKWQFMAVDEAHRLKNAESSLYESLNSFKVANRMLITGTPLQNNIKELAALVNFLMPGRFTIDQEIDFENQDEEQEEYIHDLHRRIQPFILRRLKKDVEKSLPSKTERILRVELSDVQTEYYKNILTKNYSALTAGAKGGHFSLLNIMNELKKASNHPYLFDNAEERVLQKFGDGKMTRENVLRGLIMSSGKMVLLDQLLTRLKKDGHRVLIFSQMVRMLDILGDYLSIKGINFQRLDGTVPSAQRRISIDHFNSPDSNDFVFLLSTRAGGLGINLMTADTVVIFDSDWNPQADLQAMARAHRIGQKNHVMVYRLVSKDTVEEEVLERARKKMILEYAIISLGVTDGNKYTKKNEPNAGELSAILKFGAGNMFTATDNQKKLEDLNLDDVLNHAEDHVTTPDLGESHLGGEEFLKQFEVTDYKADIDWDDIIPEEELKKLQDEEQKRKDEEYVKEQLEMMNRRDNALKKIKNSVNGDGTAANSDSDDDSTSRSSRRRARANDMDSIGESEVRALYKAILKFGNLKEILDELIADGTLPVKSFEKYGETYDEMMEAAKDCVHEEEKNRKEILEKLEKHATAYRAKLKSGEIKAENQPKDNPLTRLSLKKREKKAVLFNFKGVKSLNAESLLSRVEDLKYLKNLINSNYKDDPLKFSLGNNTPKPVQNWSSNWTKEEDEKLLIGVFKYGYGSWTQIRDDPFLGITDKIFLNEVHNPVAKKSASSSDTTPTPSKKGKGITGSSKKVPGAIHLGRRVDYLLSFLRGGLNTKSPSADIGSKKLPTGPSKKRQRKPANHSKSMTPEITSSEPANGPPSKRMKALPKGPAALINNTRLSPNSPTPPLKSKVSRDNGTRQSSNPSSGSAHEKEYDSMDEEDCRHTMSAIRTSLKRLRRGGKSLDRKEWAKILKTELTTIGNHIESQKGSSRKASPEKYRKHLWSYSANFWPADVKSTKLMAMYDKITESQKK

Sequence of Protein translocase subunit SecA (Escherichia coli (strain K12)) (P10408 whole entry): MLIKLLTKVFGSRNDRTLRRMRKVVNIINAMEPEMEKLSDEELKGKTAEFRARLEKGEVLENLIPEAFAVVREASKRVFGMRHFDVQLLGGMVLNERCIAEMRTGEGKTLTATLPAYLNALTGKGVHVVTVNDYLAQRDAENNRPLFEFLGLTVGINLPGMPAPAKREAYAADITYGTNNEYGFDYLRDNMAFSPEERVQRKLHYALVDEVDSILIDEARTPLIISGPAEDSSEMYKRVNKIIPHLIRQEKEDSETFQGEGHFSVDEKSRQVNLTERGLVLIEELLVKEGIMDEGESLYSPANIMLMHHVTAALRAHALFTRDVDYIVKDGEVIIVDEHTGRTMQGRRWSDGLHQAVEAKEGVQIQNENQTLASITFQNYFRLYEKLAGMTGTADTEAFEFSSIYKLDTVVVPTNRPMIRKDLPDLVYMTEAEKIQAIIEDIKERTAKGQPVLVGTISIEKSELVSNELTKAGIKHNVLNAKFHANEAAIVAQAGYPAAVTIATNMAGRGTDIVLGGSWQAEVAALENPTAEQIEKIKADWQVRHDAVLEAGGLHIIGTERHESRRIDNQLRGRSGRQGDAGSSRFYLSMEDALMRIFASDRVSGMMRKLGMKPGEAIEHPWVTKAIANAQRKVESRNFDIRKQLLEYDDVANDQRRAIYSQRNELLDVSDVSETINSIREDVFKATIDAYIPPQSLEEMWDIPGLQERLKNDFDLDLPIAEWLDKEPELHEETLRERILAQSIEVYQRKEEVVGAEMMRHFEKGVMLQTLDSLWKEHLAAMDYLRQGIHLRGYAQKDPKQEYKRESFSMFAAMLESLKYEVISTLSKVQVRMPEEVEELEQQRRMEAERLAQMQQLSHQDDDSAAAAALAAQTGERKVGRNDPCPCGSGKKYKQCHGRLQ

Structure (SMILES) | Percent Effect [1] [%] | Percent Effect [2] [%] | Percent Effect [3] [%] | Percent Effect [4] [%] | Percent Effect [5] [%] | Percent Effect [6] [%] | Percent Effect [7] [%] | Percent Effect [8] [%] | Percent Effect [9] [%] | Percent Effect [10] [%]
Cc1cnn(C2CCCN(C(=O)c3cc(C4CC4)on3)C2)c1 (stereo not given) | -4.9 | 10.3 | -6.25 | 5.16 | 0.82 | -0.939 | -0.883 | 4.31 | 10.8 | -1.27
COC(=O)C1CCN(C(=O)c2ccc(NS(C)(=O)=O)c(C)c2)CC1 | -3.21 | -5.41 | -1.94 | -2.04 | -0.35 | 10.3 | -0.596 | 3.72 | 0 | 0.629
Cc1cn2c(n1)CCC(NC(=O)c1cc(Br)cn1C)C2 (stereo not given) | -8.37 | 0 | 0.858 | -3.41 | -1.33 | 8.23 | 12.4 | -1.58 | 0 | -4.6
Cc1nn2cccnc2c1C(=O)N1CCCC(Nc2ccccc2)C1 (stereo not given) | -3.41 | 0 | 1 | -0.803 | 7.54 | -2.46 | -3.46 | 5.79 | 5.13 | 8.56
COc1ccc(C2CC(=O)Nc3c2nc2n3CCCC2)cc1OC (stereo not given) | -2.41 | 8.11 | 3.86 | -4.56 | 0.35 | 15.9 | 30.7 | 1.6 | 14.6 | -4.25
CC(C)N1CCCC2(CCN(C(=O)CCCn3ccnc3)C2)C1=O (stereo not given) | -6.84 | 2.7 | 0.678 | -2.62 | -1.75 | 13.4 | -5.32 | 4.79 | 12.2 | -0.546
O=C(Nc1nccs1)NC1CCN(Cc2ccccc2)C1 (stereo not given) | 0.43 | 15.4 | -11.5 | 7.04 | 4.51 | 9.13 | -11.6 | 6.22 | 22.9 | 1.47
Cn1ccc2ccc(C(=O)N3CCN(C(=O)N4CCOCC4)CC3)cc21 | -5.67 | 24.3 | 12.2 | 9.6 | 3.85 | 13.2 | 14.4 | 9.04 | 17.1 | -1.13
CN1CCC/C1=N\S(=O)(=O)c1ccc(NC(=O)c2ccc(F)cc2)cc1 | 1.02 | 26 | 3.66 | 6.34 | 28.5 | 9.82 | 14.2 | 5.88 | 28.2 | -9.94
Cc1ccccc1S(=O)(=O)N1CCCCC1c1ccn[nH]1 (stereo not given) | 1.53 | 9.33 | -8.62 | -7.5 | 0.443 | 13.3 | 19.3 | 0 | 7.5 | -21.7
